ST2 IL33 inh: inhibitors of human ST2 (IL1RL1) binding to IL-33, primary screen, biochemical, AlphaLISA; AlphaLISA ST2-Fc/biotin-IL-33 interaction, 1 h; 78,000 tested, 2.3% active; Interleukin-1 receptor-like 1 (Homo sapiens), Q01638; inhibition, % for hits at 17 µM; in the data active = inhibition above about 30%
Target sequence (Q01638 whole entry, looked up): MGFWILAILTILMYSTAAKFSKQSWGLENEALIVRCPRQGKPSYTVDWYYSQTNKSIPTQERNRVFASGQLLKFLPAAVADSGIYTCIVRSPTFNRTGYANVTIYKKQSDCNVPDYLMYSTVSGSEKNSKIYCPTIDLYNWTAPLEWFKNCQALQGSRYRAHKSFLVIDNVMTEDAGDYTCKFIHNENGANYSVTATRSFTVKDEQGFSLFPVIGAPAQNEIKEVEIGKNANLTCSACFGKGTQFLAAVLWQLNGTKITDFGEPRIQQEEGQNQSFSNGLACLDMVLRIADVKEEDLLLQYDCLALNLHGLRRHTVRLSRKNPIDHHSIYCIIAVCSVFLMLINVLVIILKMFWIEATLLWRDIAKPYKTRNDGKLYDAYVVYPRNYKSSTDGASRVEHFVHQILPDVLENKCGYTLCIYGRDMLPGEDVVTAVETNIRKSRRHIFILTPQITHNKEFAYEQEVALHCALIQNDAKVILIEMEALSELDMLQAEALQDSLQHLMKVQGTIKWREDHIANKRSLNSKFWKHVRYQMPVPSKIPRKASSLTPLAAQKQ
An asterisk follows results filed as active; i = inactive; ! = a repeat was not active. The full list was thinned out, with hits kept by preference.

SMILES	ST2 IL33 inh
N#CSC(C#N)Cc1ccccc1 (stereo not given)	33.0%*
CCCn1nccc1C(=O)N1C[C@H]2C[C@H](O)[C@H](O)C[C@H]2C1	i
COCC(=O)N[C@H]1C[C@H]2C(=O)NC[C@@H](CCC(=O)N3CCN(c4ccccn4)CC3)N2C1	51.0%*
CS(=O)CCC(C(=O)O)N1C(=O)c2ccccc2C1=O (stereo not given)	38.0%*!
O=C(NC[C@H]1O[C@@H](CO)[C@@H](O)[C@H]1N1CCN(c2ccc(F)cc2)CC1)c1cccc(F)c1	i
Cc1cc2ncn(C(=O)c3ccccc3Cl)c2cc1C	i
CC(=O)c1ccc(NC(=O)Cc2ccccc2)cc1	i
O=C(CCS(=O)(=O)c1cccc2nsnc12)NCCc1ccc(Cl)cc1	i
CN1CCC2(CC1)CN(C(=O)c1cc(-c3ccc(O)cc3)n[nH]1)CCCN2C	i
CC1=NN(c2ccccc2)C(=O)C1C(C)C[N+](=O)[O-] (stereo not given)	i
COc1cccc(Nc2ncnc3sc4c(c23)CCCC4)c1	i
COc1ccc(NC(=O)Nc2ccc(I)cc2)cc1	i
O=C(COc1ccccc1)N1CCN(S(=O)(=O)c2ccc([N+](=O)[O-])cc2)CC1	i
COC(=O)C1CCN(C(=O)CC[C@H]2CNC(=O)[C@H]3NCC[C@H]3N2C)CC1	i
Cc1c(C(=O)Cc2ccccc2)n(C)c2ccccc12	37.0%*
O=C1C2[C@H](C(=O)N1c1ccccc1F)C1c3ccccc3C2(C(=O)O)c2ccccc21 (stereo not given in full)	i
COc1cc(C(=O)Nc2ccc(NC(C)=O)cc2)cc(OC)c1OC	i
CCOC(=O)c1sc(=Nc2ccccc2)n(Cc2ccccc2)c1C	i
Cc1ccccc1-c1noc(CCCC(=O)N2C[C@@H]3CC[C@H]2C3)n1	i
C=C1CCC2C(C)(C(=O)O)CCCC2(C)C1CC/C(C)=C\CO (stereo not given)	i
CCOc1cc2c(cc1OCC)C(c1ccc(Br)cc1)OC(=O)C2 (stereo not given)	i
CSc1ncccc1C(=O)N1CCCC(C(=O)c2cccc(C(F)(F)F)c2)C1 (stereo not given)	i
O=C(NC1CCCC1)[C@H](CSCc1ccccc1)N1Cc2ccccc2C1=O	i
COc1cccc(CCNC(=O)c2cc3n(n2)CCCNC3)c1OC	i
Cc1ccc2nc(-c3ccccn3)c(Nc3ccc4c(c3)OCO4)n2c1	32.0%*
SMILES	ST2 IL33 inh
CCCc1ccc(Oc2cn[nH]c2-c2ccc(O)c(C)c2O)cc1	i
O=C(CNC(=O)c1cccs1)NC1CCCCCC1	i
CCn1c(C2CCCN(C(=O)Cn3ccc4ccccc43)C2)nn(C)c1=O (stereo not given)	i
CCOc1cc(/C=C2/NC(=O)NC2=O)cc(Cl)c1OCc1cccc(C(=O)O)c1	i
Cc1oc(-c2ccc(Cl)cc2)nc1CN(C)Cc1ccc2nsnc2c1	i
Cc1nn(S(=O)(=O)c2ccc(Br)cc2)c(C)c1Sc1ccccc1	i
CC(C)OC(=O)c1c(NC(=O)C2CCCC2)sc2c1CCCC2	i
CCOC(=O)CC1CCCCN1C(=O)c1ccc2nc(-c3cccc(OC)c3)oc2c1 (stereo not given)	i
CCN(CC)c1ccc(NC(=O)c2ccccc2Br)c(C)c1	i
CCn1c(CC2CCN(Cc3cc(C(C)C)no3)CC2)n[nH]c1=O	i
Cn1cnc(-c2ccccc2)c1-c1cccc(Cn2cccn2)c1	i
O=C(NCc1ccco1)c1cccc(Cl)c1	i
CCOc1ccc(S(=O)(=O)N2C(C)CCCC2C)cc1 (stereo not given)	i
O=C(NCCCN1CCOCC1)c1cc(-c2ccc(F)cc2)on1	i
CC(C)OCCCNC(=O)CCCn1c(=O)[nH]c2ccsc2c1=O	i
CC(C)CN1CCNC(=O)C1CC(=O)N(C)Cc1cccc2cccnc12 (stereo not given)	79.0%*
COC(=O)[C@@H]1Cc2ncn(C(C)C)c2CN1S(=O)(=O)c1ccc(C#N)cc1	35.0%*
CN1CC[C@](O)(c2ccccc2)C(C)(C)C1	i
Cc1c(-c2nc3ccccc3c(=O)o2)cccc1[N+](=O)[O-]	30.0%*
Cc1cccn2c(=O)c(C=NCCO)c(NCc3ccccc3)nc12	i
Cc1cc(NC(=O)CSc2cn(Cc3ccccc3C)c3ccccc23)no1	i
COc1ccc(-c2nn(-c3ccccc3)cc2CN(C)Cc2csc(C)n2)c(F)c1	i
CCC1Oc2ccccc2N(CC(=O)NCCN(C)C)C1=O (stereo not given)	i
CC(C)c1ccc(C(=O)NCc2ccccc2)cc1	i
CC(C)C(C(=O)Nc1cccc(C(F)(F)F)c1)N1C(=O)c2ccccc2C1=O (stereo not given)	i
SMILES	ST2 IL33 inh
COc1ccc(NC(=O)CCCn2nc([N+](=O)[O-])c(Cl)c2C)c(OC)c1	i
CCOc1ccnc(N2CCN(Cc3cccc(C)c3)C(=O)C2)n1	i
CCn1nc(C(C)C)cc1C(=O)NCc1cccnc1N(C)C	i
CCOc1ccc(C2Oc3c(cc(Br)cc3OC)C=C2[N+](=O)[O-])cc1OCC (stereo not given)	43.0%*
CC(Oc1ccccc1)C(=O)Nc1cccc(Cl)c1 (stereo not given)	i
CC(=O)Nc1ccc(/C=C2/SC(=Nc3ccccc3)NC2=O)cc1	31.0%*
COc1ccc(OCCn2c(=N)n(CC(C)C)c3ccccc32)cc1	i
COCCN[C@H]1[C@@H]2OC[C@@H](O2)[C@@H](NCc2ccc(-c3ccccc3)cc2)[C@@H]1O	36.0%*
O=C1Nc2cc(Cl)c(Cl)cc2N(O)N1c1ccc([N+](=O)[O-])cc1	i
O=C1C(N2CCOCC2)=CC(=NS(=O)(=O)c2ccccc2)c2ccccc21	41.0%*
COc1ccc2oc(=O)c(NC(=O)/C=C/c3ccccc3)cc2c1	i
C#CCOc1ccc2c3c(c(=O)oc2c1)CCCC3	i
Cc1ccccc1N1C(=O)c2ccccc2NC1c1ccc2c(c1)OCO2 (stereo not given)	i
COc1ccc(CNc2ccccc2C(=O)O)cc1	i
Cc1c(Cl)c(C)c([N+](=O)[O-])c(O)c1C=Nc1cccc(C(=O)O)c1	i
Cc1nc(-c2ccc(O)cc2)cs1	i
COc1ccc(I)cc1S(=O)(=O)N1CCN(c2ccccc2F)CC1	i
COc1ccc(NCCNc2ccc(OC)cc2)cc1	48.0%*
Cc1nnc(NC(=O)CNC(=O)Cn2c(C)cc3ccccc3c2=O)s1	i
COCc1cc(N2C[C@@H]3C[C@H](C2)[C@@H]2CCCC(=O)N2C3)ncn1	i
COc1ccc(S(N)(=O)=O)cc1	i
CN(C)CCN1C(=O)C(O)=C(C(=O)c2cccs2)C1c1ccccc1F (stereo not given)	i
Cc1cc(-c2cccs2)n[nH]1	i
Cc1nc(SC(C)C(=O)O)c2c(=O)n(C)c(=O)n(C)c2n1 (stereo not given)	i
CCN(CC)C(=O)c1cc(Br)c(C)c(C)c1C	i
COc1ccc(C2=NNC(c3ccccc3)C2)c(O)c1 (stereo not given)	i
CCOc1ccc(NC2=CC(=NS(=O)(=O)c3ccc(F)cc3)c3ccccc3C2=O)cc1	95.0%*
CC(C)(C)c1ccc(OCCCCSC#N)cc1	i

Screens as filed in PubChem.
